{"source": "PubChem BioAssay (NCATS)", "note": "Results filed as inconclusive are left out. Activity calls are given as the source filed them. The call rests on the fitted dose curve; in most records, active means well fitted inhibition curve with a large enough effect; inconclusive means small, poorly fitted or top-dose-only effect; inactive means flat fitted curve, though single readings scatter. Potency means the concentration at half of the fitted maximal effect.", "data": [{"molecular_target": "Luciferin 4-monooxygenase (Photinus pyralis) (UniProt P08659)", "sequence (P08659 whole entry, looked up)": "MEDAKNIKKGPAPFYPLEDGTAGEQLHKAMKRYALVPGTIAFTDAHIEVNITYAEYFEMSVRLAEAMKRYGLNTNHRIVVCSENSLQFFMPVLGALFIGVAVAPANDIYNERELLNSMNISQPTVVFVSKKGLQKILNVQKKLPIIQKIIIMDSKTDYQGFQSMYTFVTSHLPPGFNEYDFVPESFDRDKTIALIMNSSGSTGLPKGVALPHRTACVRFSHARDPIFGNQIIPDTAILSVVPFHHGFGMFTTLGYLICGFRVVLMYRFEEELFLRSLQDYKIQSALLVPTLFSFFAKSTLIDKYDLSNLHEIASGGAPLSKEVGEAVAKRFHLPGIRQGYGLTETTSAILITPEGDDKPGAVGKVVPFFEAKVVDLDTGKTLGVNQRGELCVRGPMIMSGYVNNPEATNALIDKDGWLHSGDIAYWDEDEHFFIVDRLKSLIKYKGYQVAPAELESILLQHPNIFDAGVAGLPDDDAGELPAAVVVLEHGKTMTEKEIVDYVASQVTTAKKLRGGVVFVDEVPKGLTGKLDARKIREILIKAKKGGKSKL", "experiment": "Biochemical firefly luciferase enzyme assay for NPC (AID 624030); further: nearly all actives have a fitted effect of over 70% in size;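 on activity change, negative = inhibition: purified P. pyralis luciferase at 10 nM with luciferin and ATP substrate; 0% = DMSO and -100% = full luciferase inhibition by PTC124 control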", "conditions": "purified P. pyralis luciferase, luminescence, 5 min; series mostly up to 58.6 µM; activity change, negative = inhibition: at the top concentration", "summary_of_the_method": "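Direct inhibition of firefly luciferase enzyme (10 nM final, 50 mM Tris Acetate) assessed by luminescence within 5 minutes. Percent activity scaled between DMSO and PTC124 positive control, with concentration-effect curves classified by fit quality and response.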", "values": [{"compound": "NC(=O)NS(=O)(=O)c1ccc(N)cc1", "activity change, negative = inhibition": "-4.79% (inactive)"}, {"compound": "NC(N)=NS(=O)(=O)c1ccc(N)cc1", "activity change, negative = inhibition": "1.97% [at 24.9 µM] (inactive)"}, {"compound": "CC(=O)Oc1cccc(O)c1", "activity change, negative = inhibition": "4.52% (inactive)"}, {"compound": "O=C(O)Cn1c(C(=O)Nc2nc(-c3ccccc3Cl)cs2)cc2ccccc21", "Potency": "12.8 µM (active)"}, {"compound": "CC(C)(C)C(=O)OCOC(=O)[C@@H]1N2C(=O)[C@@H](NC(=O)[C@H](N)c3ccccc3)[C@H]2SC1(C)C", "activity change, negative = inhibition": "1.28% [at 24.9 µM] (inactive)"}, {"compound": "Cc1c(NC(=O)c2cccnc2)c(=O)n(-c2ccccc2)n1C", "activity change, negative = inhibition": "0.765% [at 24.9 µM] (inactive)"}, {"compound": "CCN(CC)CC1CCCCN1CC(=O)N1c2ccccc2C(=O)Nc2cccnc21", "note": "(stereo not given)", "activity change, negative = inhibition": "-0.405% (inactive)"}, {"compound": "CCc1nnc(NS(=O)(=O)c2ccc(N)cc2)s1", "activity change, negative = inhibition": "-0.124% (inactive)"}, {"compound": "OCc1ccc(Cl)cc1Cl", "activity change, negative = inhibition": "-3.43% (inactive)"}, {"compound": "CCCCCCCCCCC(CO)CCCCCCCC", "note": "(stereo not given)", "activity change, negative = inhibition": "3.32% (inactive)"}, {"compound": "N[C@@H](Cc1ccc(O)cc1)C(=O)O", "activity change, negative = inhibition": "0.589% (inactive)"}, {"compound": "CCS(=O)(=O)CCn1c([N+](=O)[O-])cnc1C", "activity change, negative = inhibition": "-0.456% [at 24.9 µM] (inactive)"}, {"compound": "Cc1cccc(C)c1NC(=O)CC12CCCN1CCC2", "activity change, negative = inhibition": "1.04% (inactive)"}, {"compound": "O=C(O)COC(=O)Cc1ccccc1Nc1c(Cl)cccc1Cl", "activity change, negative = inhibition": "-9.51% [at 24.9 µM] (inactive)"}, {"compound": "COc1nccnc1NS(=O)(=O)c1ccc(N)cc1", "activity change, negative = inhibition": "0.997% (inactive)"}, {"compound": "Cc1c(Cn2ccnc2)c2ccccc2n1CCC(=O)O", "activity change, negative = inhibition": "-2.1% (inactive)"}, {"compound": "C[C@@H](N)C(=O)O", "activity change, negative = inhibition": "2.05% (inactive)"}, {"compound": "O=C1c2ccccc2S(=O)(=O)N1CCCCN1CCN(c2ncccn2)CC1", "activity change, negative = inhibition": "3.44% (inactive)"}, {"compound": "C=CCSCC1Nc2cc(Cl)c(S(N)(=O)=O)cc2S(=O)(=O)N1", "note": "(stereo not given)", "activity change, negative = inhibition": "-1.49% (inactive)"}, {"compound": "Cc1cccc(C(=O)O)c1O", "activity change, negative = inhibition": "-1.22% (inactive)"}, {"compound": "CC(O)CCCCn1c(=O)c2c(ncn2C)n(C)c1=O", "note": "(stereo not given)", "activity change, negative = inhibition": "0.619% (inactive)"}, {"compound": "NC(=O)CC[C@@H](N)C(=O)O", "activity change, negative = inhibition": "4.98% (inactive)"}, {"compound": "CC(C)CCOC(=O)c1ccc(N(C)C)cc1", "Potency": "6.42 µM (active)"}, {"compound": "OCC(O)CS", "note": "(stereo not given)", "activity change, negative = inhibition": "-4.55% (inactive)"}, {"compound": "C[N+](C)(C)CC[N+]1(C)Cc2c(Cl)c(Cl)c(Cl)c(Cl)c2C1", "activity change, negative = inhibition": "7.81% (inactive)"}, {"compound": "O=C(Cn1ccnc1[N+](=O)[O-])NCc1ccccc1", "activity change, negative = inhibition": "-0.426% (inactive)"}, {"compound": "NC(N)=NCCN1CCCCCCC1", "activity change, negative = inhibition": "0.971% [at 24.9 µM] (inactive)"}, {"compound": "CN1CCCN=C1COC(=O)C(O)(c1ccccc1)C1CCCCC1", "note": "(stereo not given)", "activity change, negative = inhibition": "0.488% (inactive)"}, {"compound": "CN1C(C)(C)CCCC1(C)C", "activity change, negative = inhibition": "3.23% (inactive)"}, {"compound": "Nc1ccc(C(=O)Oc2ccccc2)c(O)c1", "Potency": "6.42 µM (active)"}, {"compound": "c1ccc2[nH]ccc2c1", "activity change, negative = inhibition": "-0.0407% (inactive)"}, {"compound": "COc1ccc(Cc2cnc(N)nc2N)cc1OC", "activity change, negative = inhibition": "-0.118% (inactive)"}, {"compound": "O=c1[nH]c(=O)c2ccccc2o1", "activity change, negative = inhibition": "-1.16% (inactive)"}, {"compound": "O=C(CCBr)N1CCN(C(=O)CCBr)CC1", "activity change, negative = inhibition": "0.181% (inactive)"}, {"compound": "CCOc1ccc(C(=O)OCCN(CC)CC)cc1", "activity change, negative = inhibition": "0.111% (inactive)"}]}]}
